Experimental data reported in PubChem BioAssay (EPA / NIEHS).
Where “and” joins values, the source holds several entries; their conditions need not be identical. Equal entries are not always repeated. Where a structure was tested more than once in an assay, its records may differ in their call. Calls of active or inactive are those of the source. The calls were made as follows: active = hit-call score of the fitted dose curve at least 0.9, where 1 is the maximum; inactive = score below 0.9.

Assay: CCTE_Shafer_MEA_dev_spike_duration_mean: CCTE's Neural Network Formation Assay for Mean Spike Duration, Shafer Lab (AID 2284051);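 as to AC50: potency for a decrease in mean network spike duration versus DMSO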
Experimental: CCTE_Shafer_MEA_dev assay is conducted using Axion Biosystems 48 well microelectrode array (MEA) plates and Maestro recording system. Each well of the MEA plate contains a grid of 16 microelectrodes embedded in the culture surface. Electrically active cells, such as neurons, can be cultured over the electrodes, and electrical activity in these cells can be recorded extracellularly. The spontaneous firing of neurons is captured from each electrode on a microsecond timescale providing both temporally and spatially precise data. […] The CCTE_Shafer_MEA_dev assay uses primary cultures of rat cortical neurons. Recordings are made on days post-plating 5, 7, 9 and 12. As these cultures mature over time, neural networks develop functional activity and form cohesive networks in which electrical activity can be highly coordinated. CCTE_Shafer_MEA_dev_spike_duration_mean is 1 of 19 assay components of the CCTE_Shafer_MEA_dev assay. It measures the average duration of network spikes (temporally-clustered groups of action potential firing across multiple electrodes) during a recording in a microelectrode array (MEA) using Axion Biosystems Maestro 768 channel amplifier with the AxIS adaptive spike detector. To collapse across multiple recordings made on days post-plating 5, 7, 9 and 12, the trapezoidal area-under-the-curve of the component is calculated.Data from the assay component CCTE_Shafer_MEA_dev_spike_duration_mean was analyzed into 1 assay endpoint. This assay endpoint, CCTE_Shafer_MEA_dev_spike_duration_mean, was analyzed in the negative analysis fitting direction relative to DMSO as the negative control and baseline of activity. Using a type of functional reporter, gain or loss-of-signal activity can be used to understand electrical activity.
On the day prior to culture, each well was coated thoroughly with 150 uL of 0.05% polyethyleneimine (PEI, Sigma Cat P3143) in 50 mM HEPES (Sigma Cat H7523) at a pH of 8. The plate was incubated at 37C for one hour. PEI was rinsed out with 500 uL of sterile water three times. Plates were stored at 4C until the day of culture. This culture was plated at a seeding density of 1.5 x 10^5 cells/well on a 48-well MEA plate, prepared as described above. Cells were administered via a 25 uL media/laminin ([…]; Sigma Cat L2020-1MG) drop directly onto the microelectrode array, as adding the cells with the laminin results in better attachment than pre-coating with laminin. After 2 hours, an additional 475 uL of cortical media was added and the cells returned to the incubator. Exposure starts at day 0 of plating and is continued over twelve days of network development until the experiment is terminated. Cells are fed with fresh medium on DIV 5 and 9, following the recordings on those days. The entire volume of media in the well is exchanged and any vehicle or compound treatment is renewed. Complete details are found in OP-NHEERL/ISTD/SBB/TJS/2015-03-r0 (available on request, email shafer.tim@epa.gov). Measurement of the electrical activity is non-invasive, and recordings can be made from the same plate over multiple different days of the culture. In cortical neurons, this allows for the measurement of extracellular action potentials over the period during which networks form in the MEA plate.
For `CC1(C)C(C(=O)OC(C#N)c2cccc(Oc3ccccc3)c2)C1(C)C` (stereo not drawn), the AC50 was 16.2 µM (active).
In the case of `CO/N=C(/C1=NOCCO1)c1ccccc1Oc1ncnc(Oc2ccccc2Cl)c1F`, the AC50 is reported as 856 nM (active) and 904 nM (active).
In the case of `C=C(C)CN(CC)c1c([N+](=O)[O-])cc(C(F)(F)F)cc1[N+](=O)[O-]`, the AC50 is reported as 13.2 µM (active).
With `CNC(=O)Oc1cccc2ccccc12` the outcome was “inactive”.
For `CCOC(=O)C(C)OC(=O)c1cc(Oc2ccc(C(F)(F)F)cc2Cl)ccc1[N+](=O)[O-]` (stereo not drawn), the outcome was “inactive”.
In the case of `N#CN=C1SCCN1Cc1ccc(Cl)nc1`, the outcome is reported as “inactive”.
In the case of `O=C1C2CC=CCC2C(=O)N1SC(Cl)(Cl)Cl` (stereo not drawn), the AC50 is reported as 9.85 µM (active) and the outcome is reported as “inactive”.
In the case of `COP(=S)(OC)SCn1nnc2ccccc2c1=O`, the AC50 is reported as 27.2 µM (active).
For `COP(=O)(OC)O/C(C)=C/C(=O)N(C)C`, the outcome was “inactive”.
For `O=C(Nc1ccccc1-c1ccc(Cl)cc1)c1cccnc1Cl`, the outcome was “inactive” and the AC50 was 4.26 µM (active).
In the case of `COP(=S)(OC)Oc1ccc([N+](=O)[O-])c(C)c1`, the outcome is reported as “inactive”.
With `CCCN(CC)CC1COC2(CCC(C(C)(C)C)CC2)O1` (stereo not drawn) the AC50 was 0.275 µM (active).
For `CS(=O)(=O)c1ccc(C(=O)C2C(=O)CCCC2=O)c([N+](=O)[O-])c1`, the outcome was “inactive”.
With `CC(C)(C)C(=O)C(Oc1ccc(Cl)cc1)n1cncn1` (stereo not drawn) the AC50 was 40.2 µM (active).
For `Cc1c(COC(=O)[C@@H]2[C@H](/C=C(\Cl)C(F)(F)F)C2(C)C)cccc1-c1ccccc1`, the AC50 was 2.33 µM (active) and 2.32 µM (active).
With `CN/C(=N\[N+](=O)[O-])NCc1cnc(Cl)s1` the outcome was “inactive”.
In the case of `CCN(CC)c1nc(C)cc(OP(=S)(OC)OC)n1`, the AC50 is reported as 50 µM (active).
In the case of `CCNC(=O)NC(=O)C(C#N)=NOC`, the outcome is reported as “inactive”.
With `CC1(C)C(C=C(Cl)Cl)C1C(=O)OC(C#N)c1cccc(Oc2ccccc2)c1` (stereo not drawn) the AC50 was 6.93 µM (active) and the outcome was “inactive”.
With `CCOP(=O)(OCC)Oc1nc(Cl)c(Cl)cc1Cl` the outcome was “inactive” and the AC50 was 5.13 µM (active) and 2.98 µM (active).
In the case of `COC(=O)N(C(=O)N1CO[C@@]2(C(=O)OC)Cc3cc(Cl)ccc3C2=N1)c1ccc(OC(F)(F)F)cc1`, the AC50 is reported as 15 µM (active).
In the case of `CCSC(=O)N1CCCCCC1`, the outcome is reported as “inactive”.
With `CS(=O)(=O)c1cc(C(F)(F)F)ccc1C(=O)c1cnoc1C1CC1` the outcome was “inactive”.
For `CC(C)=CC1C(C(=O)OCc2coc(Cc3ccccc3)c2)C1(C)C` (stereo not drawn), the outcome was “inactive”.
